Records with an inconclusive call do not appear. Where a structure was tested more than once in an assay, its records may differ in their call. The source made the active and inactive calls. Unless noted, calls come from the whole dose curve; as a rule, active = well fitted curve in the direction sought with a large enough effect in the repeat runs; inconclusive = weak or mixed curves; inactive = no such curve, though single readings can be large; an effect the other way counts as inactive or inconclusive.
Assays:
[1] = qHTS assay to identify small molecule antagonists of the retinoid acid receptor (RAR) signaling pathway - cell viability counter screen (AID 1159551); note: nearly all actives have a fitted effect of over 35% in size
How it was run: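 In this counter screen, the RARE-luciferase line C3RL4 was exposed for 6 h at 37 C and 5% CO2 to compounds with retinol at 1 uM final. Cellular ATP, read by luminescence, served as the viability measure.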

[2] = qHTS assay to identify small molecule antagonists of the retinoic acid receptor (RAR) signaling pathway (AID 1159552; note: nearly all actives have a fitted effect of over 50% in size; note: potency is the fitted concentration of half-maximal effect)
How it was run: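 RARE-luc C3RL4 cells; cpds + 1 uM (final) retinol, 6 hr, 37 C/5% CO2; luciferase reagent, 30 min RT, luminescence readout. Inhibitors of retinol-driven signal scored.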

[3] = qHTS assay to identify small molecule agonists of the retinoic acid receptor (RAR) signaling pathway (AID 1159553); conditions: C3RL4 RARE luciferase reporter, agonist, 6 h; activation: at 73.3 µM (top of the series) unless noted
How it was run: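 In this cell-based screen, 1,000 C3RL4 cells per well were cultured overnight, dosed with test chemicals in DMSO for 6 hr, and assessed for RARE luciferase luminescence.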

[4] = qHTS assay to identify small molecule antagonists of the estrogen related receptor (ERR) signaling pathway from Tox21 library - cell viability counter screen (AID 1224834); note: nearly all actives have a fitted effect of over 30% in size; note: potency is the fitted concentration of half-maximal effect
How it was run: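 Counter screen run in ERR cells (2,000 cells/well): cells pre-incubated 6 h, then treated with compounds for 17.5 h at 37 C. Fluorescence was read 30 min after CellTiter-Fluor addition.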

[5] = target: Luciferin 4-monooxygenase (Photinus pyralis) (UniProt P08659); experiment: qHTS assay to identify small molecule inhibitors of firefly luciferase (AID 1224835); note: nearly all actives have a fitted effect of over 25% in size
How it was run: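 Biochemical qHTS: compounds run as interplate titrations against purified firefly enzyme, with D-luciferin and ATP each at its KM concentration. Light output recorded by CCD imaging.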

[6] = qHTS assay to identify small molecule agonists of the constitutive androstane receptor (CAR) signaling pathway - cell viability counter screen (AID 1224836); note: nearly all actives have a fitted effect of over 45% in size
How it was run: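 HepG2 cells stably carrying hCAR and a CYP2B6-2.2kb reporter were plated 4 h, then given compounds at 15 concentrations plus PK11195 (final 0.75 uM). After 23 h at 37 C, viability was read by CellTiter-Fluor fluorescence.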

[7] = qHTS assay to identify small molecule antagonists of the constitutive androstane receptor (CAR) signaling pathway - cell viability counter screen (AID 1224837); note: nearly all actives have a fitted effect of over 45% in size
How it was run: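 CITCO at 50 nM final was added alongside compounds (15 concentrations) to double-stable hCAR/CYP2B6-2.2kb HepG2 cells. Following 23 hr at 37 C, cell viability was quantified by CellTiter-Fluor fluorescence intensity.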

[8] = target: Nuclear receptor subfamily 1 group I member 3 (Homo sapiens) (UniProt Q14994); experiment: qHTS assay to identify small molecule antagonists of the constitutive androstane receptor (CAR) signaling pathway (AID 1224838); note: nearly all actives have a fitted effect of over 40% in size
How it was run: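 Inhibition of CITCO-driven (50 nM final) CYP2B6 reporter expression is measured in HepG2 cells stably carrying hCAR. Fifteen compound concentrations are applied for 24 h at 37 C, followed by luciferase luminescence.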

[9] = target: Nuclear receptor subfamily 1 group I member 3 (Homo sapiens) (UniProt Q14994); experiment: qHTS assay to identify small molecule agonists of the constitutive androstane receptor (CAR) signaling pathway (AID 1224839); note: nearly all actives have a fitted effect of over 15% in size
How it was run: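 HepG2 cells stably expressing hCAR and a CYP2B6-2.2kb luciferase reporter were treated with compounds at 15 concentrations plus 0.75 uM PK11195 (final) for 24 h at 37 C; luminescence was read after ONE-Glo addition.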

[10] = qHTS assay to identify small molecule antagonists of the estrogen related receptor signaling pathway with the pleiotropic PPARgamma coactivator (PGC) from Tox21 10K library - cell viability counter screen (AID 1224840; active = well fitted cell-killing curve with a large enough effect in the repeat runs, not every such curve was filed as active; note: nearly all actives have a fitted effect of over 40% in size; note: potency is the fitted concentration of half-maximal effect)
How it was run: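 Readout: fluorescence intensity from CellTiter-Fluor after 30 min at 37 C/5% CO2. Preceded by 17.5 h treatment of PGC/ERR cells with DMSO-dissolved compounds, added 6 h post-seeding.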

[11] = qHTS assay to identify small molecule antagonists of the estrogen related receptor signaling pathway with the pleiotropic PPARgamma coactivator (PGC) from Tox21 10K library (AID 1224841; call rule not given here; note: actives are mostly falling curves and most rising ones were filed inactive; nearly all actives have a fitted effect of over 50% in size)
How it was run: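 One-Glo luminescence, measured after half an hour at room temperature, quantified reporter output of PGC/ERR cells. These had been plated at 2,000 per well, incubated 6 h, dosed with compounds in DMSO, then kept 18 h at 37 C.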

[12] = qHTS assay to identify small molecule agonists of the estrogen related receptor signaling pathway with the pleiotropic PPARgamma coactivator (PGC) from Tox21 10K library (AID 1224842); note: nearly all actives have a fitted effect of over 15% in size
How it was run: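 PGC/ERR reporter cell line, 2,000 cells per well, incubated 6 h at 37 C before 23 nL compound in DMSO was added. After 18 h at 37 C, One-Glo luminescence read following 30 min at room temperature.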

[13] = qHTS assay to identify small molecule agonists of the hypoxia (HIF-1) signaling pathway - cell viability counter screen (AID 1224844; calls by dose curve; note: nearly all actives have a fitted effect of over 50% in size; note: potency is the fitted concentration of half-maximal effect)
How it was run: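 In this counter screen, HRE-bla ME-180 cell viability after 17 hrs of compound exposure at 37C was read by CellTiter-Glo luminescence, multiplexed with the beta-lactamase reporter measurement.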

[14] = target: Thyrotropin receptor (Homo sapiens) (UniProt P16473); experiment: qHTS assay to identify small molecule agonists of the thyroid stimulating hormone receptor (TSHR) signaling pathway (AID 1224843; calls by dose curve; note: nearly all actives have a fitted effect of over 45% in size)
How it was run: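 Agonist-mode screen: TSHR HEK293 cells received test chemicals for half an hour at room temperature, then HTRF cAMP detection reagents for one hour prior to fluorescence measurement. Each chemical ran as a 15-concentration series, triplicated.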

[15] = qHTS assay to identify small molecule antagonists of the estrogen related receptor (ERR) signaling pathway - cell viability counter screen (AID 1224818)
How it was run: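 Viability of ERR cells, CellTiter-Fluor fluorescence; 17.5 h compound exposure at 37 C, DMSO vehicle; 30 min reagent incubation at 37 C/5% CO2.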

[16] = qHTS assay to identify small molecule antagonists of the estrogen related receptor (ERR) signaling pathway (AID 1224819;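 note: luminescence from an ERR-driven luciferase reporter measured with One-Glo reagent; nearly all actives have a fitted effect of over 50% in size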)
How it was run: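 Seed ERR cells 2,000/well; rest 6 h at 37 C/5% CO2; pin compounds in DMSO; incubate 18 h at 37 C; add One-Glo; wait 30 min at room temperature; measure luminescence.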

[17] = qHTS assay to identify small molecule agonists of the estrogen related receptor (ERR) signaling pathway (AID 1224820)
How it was run: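 An ERR cell line provided by NTP was seeded at 2,000 cells per well and allowed to settle for 6 h before compounds in DMSO were added. After 18 h at 37 C, luciferase activity was measured by One-Glo luminescence.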

[18] = tested on: estrogen-related receptor alpha (ERRalpha) with PGC-1alpha coactivator, human; experiment: qHTS assay to identify small molecule antagonists of the estrogen related receptor signaling pathway with the pleiotropic PPARgamma coactivator (PGC) (AID 1224821; calls by dose curve)
How it was run: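 A PGC/ERR cell line supplied by NTP is seeded, allowed 6 h at 37 C, and treated with test compounds in DMSO for 18 h. Signal is then measured as luciferase luminescence using One-Glo.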

[19] = qHTS assay to identify small molecule antagonists of the estrogen related receptor signaling pathway with the pleiotropic PPARgamma coactivator (PGC) cell viability counter screen (AID 1224822)
How it was run: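 17.5 h compound treatment of PGC/ERR cells at 37 C; readout CellTiter-Fluor fluorescence; run alongside the PGC/ERR antagonist screen to flag cytotoxic compounds.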

[20] = qHTS assay to identify small molecule agonists of the estrogen related receptor signaling pathway with the pleiotropic PPARgamma coactivator (PGC) (AID 1224823)
How it was run: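 Compounds dissolved in DMSO are added by pin tool to PGC/ERR cells that have settled for 6 h, and incubation continues 18 h at 37 C. Reporter output is measured as One-Glo luminescence.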

Measured: Potency

Chain of Luciferin 4-monooxygenase (Photinus pyralis) (P08659 whole entry, looked up): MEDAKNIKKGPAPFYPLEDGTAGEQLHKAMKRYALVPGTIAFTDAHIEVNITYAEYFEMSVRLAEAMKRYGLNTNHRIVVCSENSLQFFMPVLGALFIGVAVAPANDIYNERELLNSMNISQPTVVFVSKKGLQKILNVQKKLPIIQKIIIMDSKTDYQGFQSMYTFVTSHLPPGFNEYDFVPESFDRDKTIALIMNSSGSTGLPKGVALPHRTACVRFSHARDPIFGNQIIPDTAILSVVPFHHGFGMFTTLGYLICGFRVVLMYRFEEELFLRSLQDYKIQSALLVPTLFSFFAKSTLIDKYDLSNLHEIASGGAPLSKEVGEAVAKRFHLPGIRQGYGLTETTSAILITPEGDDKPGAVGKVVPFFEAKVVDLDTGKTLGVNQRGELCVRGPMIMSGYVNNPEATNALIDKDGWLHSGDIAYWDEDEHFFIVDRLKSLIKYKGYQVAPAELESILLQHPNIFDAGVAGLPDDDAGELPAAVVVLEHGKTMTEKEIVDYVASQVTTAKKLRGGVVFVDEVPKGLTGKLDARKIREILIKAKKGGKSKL
Chain of Thyrotropin receptor (Homo sapiens) (P16473 whole entry, looked up): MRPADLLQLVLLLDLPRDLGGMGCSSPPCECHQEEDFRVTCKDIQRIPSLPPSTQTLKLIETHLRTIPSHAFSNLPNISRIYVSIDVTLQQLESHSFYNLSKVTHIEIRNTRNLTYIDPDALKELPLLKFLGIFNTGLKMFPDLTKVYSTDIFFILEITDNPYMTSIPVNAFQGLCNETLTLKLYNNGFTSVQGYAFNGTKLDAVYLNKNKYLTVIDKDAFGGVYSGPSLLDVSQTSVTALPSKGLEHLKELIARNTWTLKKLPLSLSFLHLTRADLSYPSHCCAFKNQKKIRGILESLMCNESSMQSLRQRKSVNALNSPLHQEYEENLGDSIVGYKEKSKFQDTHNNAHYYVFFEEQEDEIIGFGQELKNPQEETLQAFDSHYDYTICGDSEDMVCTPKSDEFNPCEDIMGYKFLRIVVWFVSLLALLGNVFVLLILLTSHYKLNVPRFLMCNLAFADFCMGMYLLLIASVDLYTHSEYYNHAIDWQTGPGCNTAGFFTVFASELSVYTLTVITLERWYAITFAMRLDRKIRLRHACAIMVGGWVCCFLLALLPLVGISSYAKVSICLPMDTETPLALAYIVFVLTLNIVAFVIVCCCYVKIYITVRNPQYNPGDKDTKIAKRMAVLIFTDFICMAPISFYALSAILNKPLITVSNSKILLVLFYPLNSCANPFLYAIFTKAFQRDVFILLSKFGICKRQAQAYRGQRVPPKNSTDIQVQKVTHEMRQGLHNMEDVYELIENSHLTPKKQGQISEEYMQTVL
Chain of Nuclear receptor subfamily 1 group I member 3 (Homo sapiens) (Q14994 whole entry, looked up): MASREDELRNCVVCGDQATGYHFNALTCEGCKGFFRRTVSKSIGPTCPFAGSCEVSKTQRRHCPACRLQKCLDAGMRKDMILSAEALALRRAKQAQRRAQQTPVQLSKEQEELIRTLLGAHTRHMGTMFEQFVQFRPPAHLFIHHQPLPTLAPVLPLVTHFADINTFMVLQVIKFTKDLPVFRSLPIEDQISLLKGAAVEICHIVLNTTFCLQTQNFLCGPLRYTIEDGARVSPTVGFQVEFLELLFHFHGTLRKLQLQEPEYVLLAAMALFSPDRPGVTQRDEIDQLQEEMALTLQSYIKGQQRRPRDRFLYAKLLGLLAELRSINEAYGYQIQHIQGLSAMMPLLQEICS

CS(=O)(=O)c1ccc(Cl)cc1
not listed: [14] | [15] | [16] | [17] | [18] | [19] | [20]
inactive: all other assays above

CC1=CC(=O)CC(C)(C)C1
4.99 µM (active) and inactive: [2]
inactive: [1] | [3] | [11] | [12] | [14]
4.49 µM (active) and inactive: [13]
22.3 µM (active) and inactive: [4]
28.1 µM (active) and inactive: [10]

O=[N+]([O-])c1ccccc1C(F)(F)F
not listed: [14] | [15] | [16] | [17] | [18] | [19] | [20]
inactive: all other assays above

C=C1C[C@]23C[C@@]1(O)CC[C@H]2[C@@]12C=C[C@H](O)[C@@](C)(C(=O)O1)[C@H]2[C@@H]3C(=O)O
inactive: [1] | [2] | [3] | [4] | [10] | [11] | [12] | [13]

CCCCC(=O)O
inactive: [1] | [2] | [3] | [4] | [6] | [7] | [8] | [9] | [10] | [14] | [13]

CC(C)=CCC/C(C)=C/C=O
inactive: [1] | [2] | [3] | [4] | [6] | [7] | [8] | [9] | [10] | [13]

CC/C(C)=N/O
inactive: [1] | [2] | [3] | [4] | [6] | [7] | [8] | [9] | [10] | [14] | [13]

CC(=O)OC[C@H]1O[C@@](COC(C)=O)(O[C@H]2O[C@H](COC(C)=O)[C@@H](OC(C)=O)[C@H](OC(C)=O)[C@H]2OC(C)=O)[C@@H](OC(C)=O)[C@@H]1OC(C)=O
inactive: [1] | [2] | [3] | [4] | [5] | [6] | [7] | [10] | [14] | [13]

C=C(CC(=O)O)C(=O)O
inactive: [1] | [2] | [3] | [4] | [5] | [10] | [13]

CN=C(NC#N)NCCSCc1nc[nH]c1C
inactive: all assays above

OCC(CO)(CO)CO
not listed: [11] | [12] | [15] | [16] | [17] | [18] | [19] | [20]
inactive: all other assays above

— PubChem BioAssay (Tox21)
